For assay [1], the target named is Lysine-specific demethylase 5B (Homo sapiens) (UniProt Q9UGL1). Briefly: Optimization screen for KDM5B Histone Demethylases FDH coupled qHTS against the LOPAC library (AID 1347166). Conditions: KDM5B demethylation, FDH-coupled NADH fluorescence (FDH is formaldehyde dehydrogenase); series mostly up to 57.5 µM. The gist of the method: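 KDM5BDeltaAP (200nM final) preincubated 10 min with compound, then 12.5uM H3K4Me3, 25uM a-ketoglutarate, ascorbate, Fe(II), NAD+ and FDH added; 50mM HEPES pH 7.5, 0.01% Tween-20. NADH fluorescence (340/450 nm) change over 30 min, room temperature.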
Chain of Lysine-specific demethylase 5B (Homo sapiens) (Q9UGL1 whole entry, looked up): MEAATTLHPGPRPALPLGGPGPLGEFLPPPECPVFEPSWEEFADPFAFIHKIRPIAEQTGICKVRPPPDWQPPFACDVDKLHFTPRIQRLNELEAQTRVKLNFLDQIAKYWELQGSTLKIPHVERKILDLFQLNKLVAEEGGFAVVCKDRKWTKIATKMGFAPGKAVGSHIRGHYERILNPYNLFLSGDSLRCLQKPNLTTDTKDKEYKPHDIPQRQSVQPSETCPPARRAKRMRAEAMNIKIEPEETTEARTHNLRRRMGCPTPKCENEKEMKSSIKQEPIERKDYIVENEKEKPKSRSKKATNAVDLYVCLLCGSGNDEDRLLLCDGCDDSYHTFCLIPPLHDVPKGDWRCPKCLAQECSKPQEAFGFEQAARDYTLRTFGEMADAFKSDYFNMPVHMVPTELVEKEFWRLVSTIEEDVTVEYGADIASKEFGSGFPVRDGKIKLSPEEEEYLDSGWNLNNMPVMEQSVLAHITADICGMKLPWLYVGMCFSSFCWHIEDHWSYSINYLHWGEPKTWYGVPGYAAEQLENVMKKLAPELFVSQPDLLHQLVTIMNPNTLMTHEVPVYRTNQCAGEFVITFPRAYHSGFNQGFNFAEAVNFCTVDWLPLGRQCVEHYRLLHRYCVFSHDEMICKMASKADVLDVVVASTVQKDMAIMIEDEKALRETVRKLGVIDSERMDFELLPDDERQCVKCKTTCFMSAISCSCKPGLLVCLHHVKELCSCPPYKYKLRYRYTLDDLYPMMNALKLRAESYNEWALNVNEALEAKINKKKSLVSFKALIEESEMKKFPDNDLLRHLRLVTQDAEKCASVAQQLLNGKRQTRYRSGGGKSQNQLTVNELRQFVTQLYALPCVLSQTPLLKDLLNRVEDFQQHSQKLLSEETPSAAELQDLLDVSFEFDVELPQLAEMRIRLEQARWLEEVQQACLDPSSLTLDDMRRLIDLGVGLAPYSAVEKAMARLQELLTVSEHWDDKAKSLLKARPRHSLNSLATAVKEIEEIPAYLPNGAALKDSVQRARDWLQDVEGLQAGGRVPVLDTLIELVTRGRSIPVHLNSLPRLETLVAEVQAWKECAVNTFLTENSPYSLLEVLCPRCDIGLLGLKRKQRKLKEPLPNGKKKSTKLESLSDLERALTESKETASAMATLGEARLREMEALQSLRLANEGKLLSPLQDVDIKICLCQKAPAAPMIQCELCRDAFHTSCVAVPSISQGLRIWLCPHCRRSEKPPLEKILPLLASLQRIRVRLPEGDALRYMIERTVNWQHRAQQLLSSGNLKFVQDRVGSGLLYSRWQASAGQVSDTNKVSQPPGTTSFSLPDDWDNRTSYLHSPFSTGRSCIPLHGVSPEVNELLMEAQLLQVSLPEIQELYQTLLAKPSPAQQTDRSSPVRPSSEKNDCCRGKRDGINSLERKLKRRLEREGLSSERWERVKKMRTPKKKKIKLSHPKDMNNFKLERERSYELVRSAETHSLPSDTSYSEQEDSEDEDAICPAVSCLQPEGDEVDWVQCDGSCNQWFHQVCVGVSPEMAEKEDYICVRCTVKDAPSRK
A general note: Quantitative high-throughput screening tests each substance at several concentrations.

A short description of assay [2]: qHTS to identify inhibitors of the type 1 interferon - major histocompatibility complex class I in skeletal muscle: primary screen against the NCATS LOPAC collection (AID 1347405).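 Note: lytic HiBiT luminescence reporting HLA-B protein level.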 The note with it: iHSKM muscle cells, IFN-b-induced MHC-I HiBiT luminescence, 24 h; series mostly up to 45.9 µM. The gist of the method:
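Cells: C25cl48 human myoblasts, HiBiT-tagged HLA-B*08:01, stimulated with IFN-beta 4.0 ng/ml. Compounds are titrated 1:4.3 over 7 points from 46 uM final and incubated 24 hrs; endogenous MHC class I is quantified by HiBiT lytic luminescence.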

A short description of assay [3]: qHTS to identify inhibitors of the type 1 interferon - major histocompatibility complex class I in skeletal muscle: primary screen against the NCATS Pharmaceutical Collection (AID 1347407).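 Note: luminescence of HiBiT knocked into endogenous HLA-B as interferon-induced MHC class I level.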 Note: potency is the fitted concentration of half-maximal effect. The note with it: human skeletal muscle cells, IFN-b-induced MHC-I HiBiT luminescence, 24 h; series mostly up to 45.9 µM. In a few lines: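 Compounds […] were added to CRISPR-engineered HLA-B-HiBiT C25cl48 human myoblasts with 4.0 ng/ml IFN-beta. After 24 hrs at 37 C, cells were lysed and HiBiT luminescence measured.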

A short description of assay [4]: qHTS for inhibitors of adenylyl cyclases using a fission yeast platform: a pilot screen against the NCATS LOPAC library (AID 1347410). The note with it: S. pombe CHP2027, fbp1-GFP fluorescence, 18 h, yeast expressing mammalian AC9 and human GNAS; series mostly up to 57.5 µM. The gist of the method: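 GFP from fbp1-GFP reporter, read by Acumen laser cytometry, indicates AC inhibition in fission yeast expressing AC9, GNAS and PDE4D2. Cells grown 18 h in the dark at 30C with compounds, final up to 57 uM.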

The nature of assay [5]: Confirmatory screen NINDS Rhodamine qHTS for Zika virus inhibitors (AID 1347161).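 For activity change, negative = inhibition: purified Zika NS2B-NS3 protease with linked NS2B cofactor domain and Rhodamine110 peptide substrate.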 Note: nearly all actives have a fitted effect of over 60% in size. Note: potency is the fitted concentration of half-maximal effect. The note with it: purified enzyme assay, Rhodamine110 substrate fluorescence, 15 min; series mostly up to 114 µM. In a few lines: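 Aprotinin served as in-plate control. Conditions: 25 nM linked NS2B-NS3, pH 8.0 Tris buffer, titrated compounds, 15 min preincubation and 15 min reaction with 1.5 microM Rhod110 substrate at room temperature.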

Assay [6] has as its system Zika virus NS2B-NS3 protease (linked). Kind of assay: 384 well plate NINDS AMC confirmatory qHTS for Zika virus inhibitors (AID 1347163).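 For activity change, negative = inhibition: linked protease at 5 30 or 60 nM final depending on run; fluorescence of AMC released from Ac-VKTGKR-AMC peptide cleaved by the protease; top concentration of the series differs between compounds.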 Note: nearly all actives have a fitted effect of over 50% in size. Note: potency is the fitted concentration of half-maximal effect. Conditions: Recombinant NS2B-NS3 protease, Ac-VKTGKR-AMC fluorescence; series mostly up to 1 mM. The gist of the method: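 Linked protease 5/30/60 nM final; cpds up to 1 mM final, ~15 min preinc. Substrate Ac-VKTGKR-AMC 30 microM final. RT, dark, 25 min; FI ex 355/em 460; normalized to no-enzyme/no-inhibitor ctrls.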

The nature of assay [7]: Vero cells viability qHTS for Zika virus inhibitors (AID 1347167). The note with it: cytotoxicity counter-screen (Zika); series mostly up to 45.9 µM. In a few lines:
(§1)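 Compounds were tested in concentration series on cells grown in DMEM containing 4% FBS. After 24 to 48 hours, cellular ATP was measured by luminescence with CellTiter Glo.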

A short description of assay [8]: HepG2 cells viability qHTS for Zika virus inhibitors (AID 1347168). Note: potency is the fitted concentration of half-maximal effect. Conditions: Zika counter-screen; series mostly up to 45.9 µM. In a few lines:
as §1

Assay [9] in a line: Tertiary RLuc qRT-PCR qHTS assay for Zika virus inhibitors (AID 1347169). For activity change, negative = inhibition: top concentration of the series differs between compounds. Note: nearly all actives have a fitted effect of over 55% in size. Note: potency is the fitted concentration of half-maximal effect. The note with it: infected Vero cells, reporter luminescence, 48-72 h; series mostly up to 45.9 µM. The gist of the method:
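Orthogonal cell-based readout: luminescence measured 1-1.5 hrs after adding live-cell Renilla substrate to Vero cells that had been infected with ZIKV-RLuc (MOI 1-2) post-compound, incubated 48-72 hrs at 37 degrees C.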
A general note: In qPCR the cycle at which signal appears reflects the starting amount.

Assay [10] has as its system Zika virus NS2B-NS3 protease (linked construct). Briefly: 384 well plate NINDS Rhodamine confirmatory qHTS for Zika virus inhibitors (AID 1347164).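 Note: fluorescence from protease cleavage of Ac-LKRR-rhodamine 110 substrate; potency is the fitted concentration of half-maximal effect; nearly all actives have a fitted effect of over 65% in size.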 The note with it: rhodamine-110 peptide substrate fluorescence. In a few lines:
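Fluorescence at 485/538 nm was measured 25 minutes after adding 10 microM Ac-LKRR-Rd substrate, in the dark at room temperature. The protease (5, 30 or 60 nM final) had been preincubated ~15 minutes with compound; aprotinin as control.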

Where “and” joins values, the source holds several entries; their conditions need not be identical. Identical values can stand only once. A number with no mark means an inactive call. Inconclusive results are not listed. Entries that show only a call come without a potency. Calls of active or inactive are those of the source. Calls come from the whole dose curve; as a rule, active = well fitted curve in the direction sought with a large enough effect; inconclusive = small, poorly fitted or top-dose-only effect, or another doubt; inactive = no such curve, though single readings can be large; an effect the other way counts as inactive or inconclusive.

`CC(C)(C)NC[C@H](O)COc1nsnc1N1CCOCC1`: the outcome in [1], in [2] and in [4] was inactive. The Potency entry in assay [3] is “inactive”.

For `CCC(CC)(CC(=O)Nc1cccc(/C=C/c2nc(C3CCC3)cs2)c1)C(=O)O`, the Potency in assay [5] is 22.1 µM (active). The Potency result in assay [6], in assay [8], in assay [9] and in assay [3] was “inactive” each time. In addition, the compound was called inactive in assay [7].

Take `CC(C)(C)CC(C)(C)c1ccc(O)c(-n2nc3ccccc3n2)c1`: the Potency entry in assay [3] was “inactive”.

For the compound `C=C[C@H]1CN2CC[C@H]1C[C@H]2[C@H](O)c1ccnc2ccc(OC)cc12`, the Potency entry in [5] and in [9] was “inactive” throughout.

With `O=C(O)c1ccc(S(=O)(=O)N(Cl)Cl)cc1`, in assay [3], the Potency entry is “inactive”.

`CC(=O)NC(=O)c1ccccc1O`: the Potency result in [3] is “inactive”.

For the compound `O=C(NCCc1c[nH]c2ccccc12)c1cccnc1`, the Potency result in [3] was “inactive”.

`CC(CNC1CCCCC1)OC(=O)c1ccccc1` (configuration not stated): the Potency entry in assay [3] was “inactive”.

As to `COc1ccc(S(=O)(=O)N2c3ccc(Cl)cc3[C@@](O)(c3ccccc3Cl)[C@H]2C(=O)N2CCC[C@@H]2C(N)=O)cc1OC`, the Potency result in assay [3] is “inactive”.

Turning to `NC(=S)N/N=C/c1cccnc1`, the Potency result in [3] is “inactive”.

In the case of `Nc1ccc(S(=O)(=O)NCc2ccccc2)cc1`, the Potency result in [3] was “inactive”.

As to `CC1(COc2ccc(CC3SC(=O)NC3=O)cc2)CCCCC1` (configuration not stated), in assay [5], the Potency was 3.11 µM (active). Besides, in assay [7], the call was inactive. In addition, the Potency entry in assay [8] and in [3] was “inactive” each time.

As to `C[C@]12CCC(=O)C=C1C=C[C@@H]1[C@@H]2CC[C@@]2(C)[C@H]1CC[C@@]21CCC(=O)O1`, in assay [3], the Potency entry was “inactive”.

On to `CC(C)Cn1cnc2c1c(=O)n(C)c(=O)n2C`, for which the Potency result in assay [3] is “inactive”.

Take `O=C(N/N=C/c1ccc([N+](=O)[O-])o1)c1ccc(O)cc1`: in [3], the Potency entry was “inactive”.

`N=C(N)N1CCc2ccccc2C1`: in assay [3], the activity change, negative = inhibition is -4.74% [at 3.83 µM].

With `Cc1cc(-c2ccccc2)nnc1NCCN1CCOCC1`, the Potency entry in assay [3] is “inactive”.

Take `C=C1c2cccc(O)c2C(O)=C2C(=O)[C@]3(O)C(O)=C(C(N)=O)C(=O)[C@@H](N(C)C)[C@@H]3[C@@H](O)[C@H]12`: the Potency was 8.91 µM (active) and 316 µM (active) in assay [6]; 251 µM (active) in [10]. The result in assay [7] was inactive. Moreover, the Potency result in assay [8] and in assay [9] was “inactive” in each case.

For `C[C@H]1O[C@@H](O[C@H]2CC[C@@]3(C)[C@H](CC[C@@H]4[C@@H]3C[C@@H](O)[C@]3(C)[C@@H](C5=CC(=O)OC5)CC[C@]43O)C2)C[C@H](O)[C@@H]1O[C@H]1C[C@H](O)[C@H](O[C@H]2C[C@H](O)[C@H](O[C@@H]3O[C@H](CO)[C@@H](O)[C@H](O)[C@H]3O)[C@@H](C)O2)[C@@H](C)O1`, the outcome in assay [7] was inactive. For the same compound, the Potency result in assay [8] was “inactive”. Also, the Potency in assay [9] was 0.415 µM (active); in assay [3], 0.528 µM (active).

`CN=C(N)NCCC[C@H](N)C(=O)O`: the compound was classed as inactive in assay [1], in [2] and in assay [4].

In the case of `CCOC(=O)[C@H](CCc1ccccc1)N[C@@H](C)C(=O)N1[C@H](C(=O)O)C[C@H]2CCCC[C@@H]21`, the result in assay [1], in assay [2] and in [4] was inactive.

For `CCC1NC(=O)c2cc(S(N)(=O)=O)c(Cl)cc2N1` (configuration not stated), in assay [3], the Potency result is “inactive”.

Turning to `NC(N)=NCc1cccc(I)c1`, the outcome in [1], in [2] and in assay [4] was inactive.

Consider `CO[C@]12C[C@@H](COC(=O)c3cncc(Br)c3)CN(C)[C@@H]1Cc1cn(C)c3cccc2c13`, for which the Potency result in assay [3] is “inactive”.

With `Cc1nc(-c2ccc(Cl)cc2)oc1COC(C)(C)C(=O)O`, the Potency result in assay [3] is “inactive”.

Turning to `Cc1ncc(CO)c(C=O)c1O`, in assay [3], the Potency result is “inactive”.

In the case of `Oc1c(Cl)cc(Cl)c(Cl)c1Cc1c(O)c(Cl)cc(Cl)c1Cl`, the Potency is 3.55 µM (active) in assay [5], 35.5 µM (active) in [6] and 14.1 µM (active) in assay [10].

Turning to `COc1cc(NS(=O)(=O)c2ccc(N)cc2)ncn1`, the Potency entry in assay [3] is “inactive”.

For `CCCCCCCCCCC[C@@H](C[C@@H]1OC(=O)[C@H]1CCCCCC)OC(=O)[C@H](CC(C)C)NC=O`, the Potency entry in assay [3] is “inactive”.

Turning to `CCCc1ncc(C[n+]2ccccc2C)c(N)n1`, the Potency result in assay [3] is “inactive”.

For `O=C(O)C(Cc1cc(I)c(O)c(I)c1)c1ccccc1` (configuration not stated), the figures for the Potency in [5] and in assay [10] were 50.1 µM (active) and 112 µM (active), respectively. The activity change, negative = inhibition in assay [9] was -2.94% [at 1.74 µM]. For the same compound, the Potency result in [3] is “inactive”.

`CC(C)=CCOc1ccc(/C=C/C(=O)c2ccc(OCC=C(C)C)cc2OCC(=O)O)cc1`: the Potency in assay [5] was 6.31 µM (active); in [6], 39.8 µM (active). For the same compound, the activity change, negative = inhibition in assay [9] is 84.9% [at 5.25 µM]. Moreover, the Potency result in assay [3] was “inactive”.

Turning to `CCO[C@@H]1O[C@H](C(COCc2ccccc2)OCc2ccccc2)[C@H](OCc2ccccc2)[C@H]1O` (some centres not stated), in [3], the Potency entry is “inactive”.

`C[C@@]12C(=O)OC(=O)[C@]1(C)C1CCC2O1`: in assay [3], the Potency was 13.3 µM (active).

With `CCCCN=C(N)N=C(N)N`, the Potency entry in assay [3] was “inactive”.

As to `O[C@@H](c1cc(C(F)(F)F)nc2c(C(F)(F)F)cccc12)[C@H]1CCCCN1`, in assay [7], the call was inactive. The values for the Potency in assay [8] and in assay [9] were 20.8 µM (active) and 9.3 µM (active), respectively.

Take `Cc1cccc(C)c1NC(=O)CN1CCCC1`: the Potency result in assay [3] is “inactive”.

On to `CCc1oc2ccccc2c1C(=O)c1cc(Br)c(O)c(Br)c1`, for which the figures for the Potency in assay [5], in [6] and in [10] were 1.75 µM (active), 79.4 µM (active) and 28.2 µM (active), respectively. Moreover, the call in assay [7] was inactive. Moreover, in assay [3], the Potency entry was “inactive”.

For the origin of these results see PubChem BioAssay (NCATS).
